PubChem BioAssay (EPA / NIEHS)
Where “and” joins values, the source holds several entries; their conditions need not be identical. Identical values can stand only once. Results filed as inconclusive are left out. Calls of active or inactive are those of the source. The calls were made as follows: active = hit-call score of the fitted dose curve at least 0.9, where 1 is the maximum; inconclusive = response in the unintended direction; inactive = score below 0.9.

How the values were obtained:
[1] = ATG_XTT_Cytotoxicity: Cytotoxicity Assessment in the Attagene TRANS-FACTORIAL HepG2 Assay (AID 2283584);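 as to AC50: cells exposed to compound for 24 h before reading; active means loss of viability signal versus DMSO baseline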
Method in brief: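 XTT readout of cell number in transfected HepG2 cells, 24 h post-dosing; DMSO serves as negative control and baseline, with activity taken as loss of viability signal.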

[2] = TOX21_p53_BLA_p2_viability: Viability Assessment in the Tox21 HCT-116 p53 Agonism Beta-lactamase Assay, Phase 2 (AID 2283591);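 also: compound exposure lasted 16 h at 37 °C; actives lower the ATP signal meaning cytotoxicity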
Method in brief: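 HCT-116 p53-bla cells (4000/well) rested 5 h at 37C, then received compounds in DMSO (217-fold dilution) for 16 h at 37C, 5% CO2. After the CCF4 read, CellTiter-Glo was added; ATP luminescence was read after 30 min at room temperature.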

[3] = target: Cellular tumor antigen p53 (Homo sapiens) (UniProt P04637); test: TOX21_p53_BLA_p2_ratio: Tox21 HCT-116 p53 Agonism Beta-lactamase Assay, Ratio, Phase 2 (AID 2283592)
Method in brief: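 In this cell-based reporter format, HCT116 cells were dosed with chemicals delivered from DMSO by 217-fold dilution and incubated 16 h at 37C. Emission at 460 and 530 nm after 2 h CCF4-AM loading provided the ratio, fitted upward versus DMSO.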

[4] = TOX21_p53_BLA_p3_viability: Viability Assessment in the Tox21 HCT-116 p53 Agonism Beta-lactamase Assay, Phase 3 (AID 2283593);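 also: cells exposed to compound for 16 h before reading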
Method in brief: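 HCT-116 cells (4000/well) rested 5 h at 37C, then got DMSO compounds by pin tool (217-fold dilution) for 16 h at 37C, 5% CO2. After the bla read, CellTiter-Glo was added and luminescence read at 30 min, room temperature.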

[5] = target: Cellular tumor antigen p53 (Homo sapiens) (UniProt P04637); test: TOX21_p53_BLA_p3_ratio: Tox21 HCT-116 p53 Agonism Beta-lactamase Assay, Ratio, Phase 3 (AID 2283596)
Method in brief: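 HCT116 p53-bla cells (4000/well) given compound in DMSO (217-fold dilution) after 5 h, incubated 16 h at 37C. CCF4-AM substrate 2 h at room temperature; 460/530 nm emission ratio, gain fitted against DMSO.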

[6] = TOX21_p53_BLA_p4_viability: Viability Assessment in the Tox21 HCT-116 p53 Agonism Beta-lactamase Assay, Phase 4 (AID 2283597);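 also: hits lower the luminescence signal meaning cytotoxicity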
Method in brief: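 We seeded HCT116 p53 reporter cells at 4000/well and waited 5 h. We then added compounds in DMSO at a 217-fold dilution and incubated for 16 h. Viability was read as CellTiter-Glo luminescence after 30 min at RT.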

[7] = target: Cellular tumor antigen p53 (Homo sapiens) (UniProt P04637); test: TOX21_p53_BLA_p5_ratio: Tox21 HCT-116 p53 Agonism Beta-lactamase Assay, Ratio, Phase 5 (AID 2283599)
Method in brief: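 HCT-116 cells carrying a p53-inducible beta-lactamase reporter were seeded at 4000 cells/well and dosed after 5 h with compound in DMSO (217-fold dilution). After 16 h at 37C, CCF4-AM substrate was added for 2 h, and the 460/530 nm emission ratio was scored as gain-of-signal versus DMSO.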

[8] = tested on: Thyroperoxidase (TPO), gene 54314; test: CCTE_Simmons_AUR_rTPO: CCTE's Amplex UltraRed Assay for Thyroperoxidase (TPO) Inhibition, Simmons Lab (AID 2283662)
Method in brief: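 Cell-free peroxidase activity assay using rat thyroid gland microsomes with excess H2O2 (300 uM) and 25 uM Amplex UltraRed. Compounds tested from 5 nM to 87.5 uM; fluorescence measured after 30 min at 37C, analysed relative to DMSO baseline.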

[9] = STM_H9_OrnCyssISnorm_ratio: Stemina devTOX quickPredict H9 human embryonic stem cell (hESC)-based Assay for Ornithine (ORN):Cystine (CYSS) Ratio (AID 2283714)
Method in brief: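 Undifferentiated H9 hESCs were exposed to compound for 72h with media and chemical replaced every 24h. Final 24-h conditioned media were deproteinized and analysed by UPLC-HRMS. ORN and CYSS peak areas were normalized to C13 internal standards and the ratio taken versus 0.1% DMSO.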

Measured: AC50

Cellular tumor antigen p53 (Homo sapiens), sequence (P04637 whole entry, looked up): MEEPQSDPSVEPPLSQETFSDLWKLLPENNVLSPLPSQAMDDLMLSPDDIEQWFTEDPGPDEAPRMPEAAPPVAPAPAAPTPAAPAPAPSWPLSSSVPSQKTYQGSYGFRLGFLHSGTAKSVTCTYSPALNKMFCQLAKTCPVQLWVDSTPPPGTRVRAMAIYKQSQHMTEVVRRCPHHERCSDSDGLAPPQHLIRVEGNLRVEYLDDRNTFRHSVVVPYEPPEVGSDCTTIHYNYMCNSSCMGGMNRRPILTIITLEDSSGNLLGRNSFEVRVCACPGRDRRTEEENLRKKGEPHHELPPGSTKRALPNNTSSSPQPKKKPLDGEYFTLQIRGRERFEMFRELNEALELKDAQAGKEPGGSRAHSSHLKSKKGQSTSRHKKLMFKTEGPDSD

Brc1nc2ccccc2s1
not listed: [8] | [9]
inactive: all other assays above

CC(C)OC=O
not listed: [9]
inactive: all other assays above

CCCC(=O)OCC(COC(=O)CCC)OC(=O)CCC
inactive: [1]

CC1CCCCC1
inactive: [1]

CCN=c1cc2oc3cc(NCC)c(C)cc3c(-c3ccccc3C(=O)OCC)c-2cc1C
active: [1] 32 µM | [2] 38.3 µM and 45.9 µM | [3] 16 µM and 6.62 µM | [4] 59.6 µM and 36.8 µM | [5] 17.8 µM and 31.3 µM | [6] 67.5 µM and 58.2 µM | [7] 21.9 µM and 32 µM | [9] 0.0769 µM

Cc1ccc(O)c(-n2nc3ccccc3n2)c1
not listed: [9]
inactive: all other assays above

CCCCCCCC/C=C\CCCCCCCC(=O)OCC(O)CO (stereo not given)
inactive: [1]

COCCOCCC[Si](C)(O[Si](C)(C)C)O[Si](C)(C)C
inactive: [1]

O=C1C=CC(=O)N1c1ccc(Cc2ccc(N3C(=O)C=CC3=O)cc2)cc1
active: [1] 157 µM | [2] 71 µM | [3] 29.1 µM | [6] 75.2 µM | [7] 74.4 µM
inactive: [4] | [5]

CCOCN(C(=O)CS(=O)(=O)O)c1c(C)cccc1CC
inactive: [1]

CCc1cc(Cc2cc(CC)c(N)c(CC)c2)cc(CC)c1N
active: [6] 68 µM
not listed: [8] | [9]
inactive: all other assays above
